Among the data in PubChem BioAssay (NCI) are growth values, retold here.

Structures are written as SMILES. The panel holds about 83,000 compounds, 20% with a hit somewhere; the sample as a whole holds those more often.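 The test compound was applied at a single concentration to cells in 96-well plates for 48 hours, and percent growth was recorded.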 Unmarked numbers belong to inactive results. Calls of active or inactive are those of the source. How the source made its calls: active means growth percent below 10; inactive means the rest.

Holding throughout (test): NCI-60 one-dose screen, 48 h (100 = growth as untreated, 0 = no growth, -100 = all killed)
What all share (details): 10 µM unless noted

Experiment [1] concerns NCI-H23 lung.
Experiment [2] concerns NCI-H226 lung.
For experiment [3], the system named is NCI-H322M lung.
Experiment [4] has as its system HOP-62 NSCLC.
The test system of experiment [5] is NCI-H460 lung.
For experiment [6], the system named is HOP-92 NSCLC.
Experiment [7] relates to NCI-H522 lung.
Experiment [8] has as its system A549/ATCC NSCLC.
Experiment [9] deals with 786-0 renal.
Experiment [10] relates to COLO 205 colon.
For experiment [11], the system named is DU-145 prostate.
Experiment [12] concerns K-562 leukemia.
The test system of experiment [13] is MALME-3M melanoma.
Experiment [14] relates to MDA-MB-231 breast.
For experiment [15], the system named is RXF 393 renal.
The test system of experiment [16] is SF-268 CNS.
In experiment [17] the test system is SF-295 CNS.
For experiment [18], the system named is SF-539 CNS.
Experiment [19] has as its system UACC-257 melanoma.
The test system of experiment [20] is M14 melanoma.

Turning to `C#Cc1ccccc1NC(=O)c1sc2nc3c(cc2c1N)CCCCCC3`, the growth is 53.5% in [1]; 83.4% in [2]; 82.7% in [3]; 76.8% in [4]; 33.4% in experiment [5]; 67.6% in experiment [6]. Besides, the growth was 72.1% in experiment [7]; 51.4% in experiment [8]; 17% in experiment [9]; 47.4% in experiment [10]; 50% in [11]; 74.5% in experiment [12]. In addition, the growth is 8.8% (active) in [13]; 5.3% (active) in [14]; 92.9% in [15]; 48.5% in experiment [16]; 75.7% in experiment [17]; 62.2% in [18]. Besides, the growth in experiment [19] is 96%; in experiment [20], 56.5%.
In the case of `NC(=O)c1ccc(C2C3=C(CCCC3=O)OC3=C2C(=O)c2ccccc2C3=O)cc1` (stereo not given), the growth in experiment [1] is -34.7% (active); in experiment [2], 113%; in [3], 104%; in experiment [4], 23.6%; in experiment [5], 7.97% (active); in experiment [6], 71.2%. Moreover, the growth is -26.5% (active) in experiment [7]; 26.7% in experiment [8]; 94.8% in experiment [9]; -1.47% (active) in experiment [10]; 12.1% in experiment [11]; 5.5% (active) in experiment [12]. Further, the growth in experiment [13] was -16.3% (active); in experiment [14] it was 5.67% (active); in experiment [15] it was 60%; in [16] it was 9.54% (active); in [17], 42.9%; in experiment [18] it was 0.536% (active). The figures for the growth in experiment [19] and in experiment [20] were -7.13% (active) and -0.786% (active), respectively.
`CC1=C(CCCOC(=O)NCCCl)C2=C(C)C3(CC3)[C@@](C)(O)C(=O)C2=C1`: the growth in experiment [1] is -0.524% (active); in experiment [2], 70%; in [3], 41.1%; in [4] it was -3.61% (active); in experiment [5] it was 3.59% (active); in [6], 8.91% (active). Further, the growth in experiment [7] was 26.6%; in experiment [8], 17.9%; in experiment [9], 11.6%; in experiment [10], 3.83% (active); in experiment [11], 12.4%; in experiment [12], 85.9%. Also, the growth in experiment [13] is 34.6%; in experiment [14], 44.8%; in experiment [15], -69.2% (active); in experiment [16], 14.1%; in [17], 1.44% (active); in [18], 42.6%. The growth in experiment [19] was 48.5%; in experiment [20], 17.9%.
For the compound `Nc1ccc2c(c1)C(=O)C(=O)c1c-2nc2ccccn12`, the growth in experiment [1] is -42.8% (active); in [2], 13.3%; in [3] it was -6.65% (active); in experiment [4] it was -2.15% (active); in experiment [5] it was 0.968% (active); in [6] it was -21.4% (active). Besides, the growth was 17.5% in experiment [7]; -45.4% (active) in experiment [8]; 71.4% in experiment [9]; -49.2% (active) in experiment [10]; -91.1% (active) in [11]; 1.75% (active) in experiment [12]. Besides, the growth in [13] is -98.7% (active); in [14], -7.84% (active); in [15], 29%; in [16], 26.6%; in experiment [17], -67.6% (active); in [18], -32.9% (active). The growth in experiment [19] was -67.9% (active); in experiment [20], -91.1% (active).
As for `COC(=O)c1nc(-c2ccccc2)oc1S(=O)(=O)n1nc(-c2ccccc2)cc1N`, the growth in experiment [1] was 90.4%; in [2], 105%; in experiment [3] it was 90.7%; in experiment [4], 101%; in experiment [5], 100%; in experiment [6], 72.1%. Further, the growth is 44.3% in [7]; 102% in experiment [8]; 87.3% in experiment [9]; -8.05% (active) in [10]; 96.2% in experiment [11]; 4.99% (active) in experiment [12]. Moreover, the growth was 2.22% (active) in [13]; 103% in experiment [14]; 103% in [15]; 87.5% in experiment [16]; 97.5% in experiment [17]; 80.7% in experiment [18]. For the same compound, the growth in experiment [19] is 52%; in [20], 76%.
With `Cn1cc(-c2ccc3c(c2)ncn3-c2ccc(CC(=O)Nc3cc(C(C)(C)C)on3)cc2)cn1`, the growth in experiment [1] was 30.2%; in experiment [2], 22.2%; in experiment [3], 8.78% (active); in experiment [4] it was 36.2%; in [5], 28.5%; in experiment [6], 5.11% (active). The growth in experiment [7] was 32.8%; in [8], 19%; in experiment [9] it was 17.6%; in experiment [10], 38.2%; in experiment [11], 19.3%; in experiment [12], 9.77% (active). Further, the growth in experiment [13] is 25.5%; in experiment [14] it was 11%; in [15], -25% (active); in experiment [16], 25.6%; in experiment [17], 37.2%; in experiment [18], -15.8% (active). Moreover, the growth in experiment [19] is 67.1%; in [20], 19.5%.
Regarding `Cc1cc(NC(=O)CNc2nc(Oc3ccc(F)cc3)nc(-c3ccc(F)cc3)n2)ccc1Cl`, the growth in experiment [1] was 98.1%; in experiment [2] it was 98.9%; in experiment [3] it was 98.7%; in experiment [4] it was 94.5%; in [5], 99.3%; in experiment [6] it was 97.7%. Besides, the growth in [7] was 85.7%; in experiment [8], 87.1%; in experiment [9] it was 99.5%; in experiment [10] it was 112%; in experiment [11] it was 112%; in experiment [12] it was 89.5%. Moreover, the growth was 109% in experiment [13]; 106% in experiment [14]; 92.7% in [15]; 100% in [16]; 96.9% in experiment [17]; 109% in [18]. The growth in experiment [19] was 101%; in experiment [20] it was 104%.
On to `CCC[S@@](=O)c1ccc2nc(NC(=O)OC)[nH]c2c1`, for which the growth in [1] was 93.3%; in experiment [2], 85.6%; in [3] it was 96%; in experiment [4] it was 66.2%; in experiment [5], 99.5%; in experiment [6], 84%. Further, the growth in [7] is 59.9%; in experiment [8] it was 65.7%; in experiment [9], 91.6%; in experiment [10], 96.4%; in [11], 107%; in experiment [12], 40.9%. The growth in experiment [13] was 89.2%; in [14], 83.3%; in experiment [15] it was 95.2%; in [16], 96.1%; in experiment [17], 88%; in experiment [18], 90.8%. For the same compound, the growth in experiment [19] is 57%; in experiment [20] it was 73.2%.
